# Experimental data taken from paper PMC4336329 (PLoS ONE, 2015).
# Hit rate of the full screen: of about 310,000 compounds, about 14,000 (4.5%) showed an effect of 50% or more. Effects have a minus sign here. This is one part of a sample in which strong results are shown more often than they occur.
# Target: human ether-à-go-go-related gene (hERG) potassium channel (human, UniProt Q12809)
# Experiment: primary screen, population patch clamp on CHO cells stably expressing hERG; higher = less effect of the substance
# 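Further: peak tail current of the secondary pulse compared with the same well before compound.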
# human ether-à-go-go-related gene (hERG) potassium channel, sequence (Q12809 whole entry, looked up): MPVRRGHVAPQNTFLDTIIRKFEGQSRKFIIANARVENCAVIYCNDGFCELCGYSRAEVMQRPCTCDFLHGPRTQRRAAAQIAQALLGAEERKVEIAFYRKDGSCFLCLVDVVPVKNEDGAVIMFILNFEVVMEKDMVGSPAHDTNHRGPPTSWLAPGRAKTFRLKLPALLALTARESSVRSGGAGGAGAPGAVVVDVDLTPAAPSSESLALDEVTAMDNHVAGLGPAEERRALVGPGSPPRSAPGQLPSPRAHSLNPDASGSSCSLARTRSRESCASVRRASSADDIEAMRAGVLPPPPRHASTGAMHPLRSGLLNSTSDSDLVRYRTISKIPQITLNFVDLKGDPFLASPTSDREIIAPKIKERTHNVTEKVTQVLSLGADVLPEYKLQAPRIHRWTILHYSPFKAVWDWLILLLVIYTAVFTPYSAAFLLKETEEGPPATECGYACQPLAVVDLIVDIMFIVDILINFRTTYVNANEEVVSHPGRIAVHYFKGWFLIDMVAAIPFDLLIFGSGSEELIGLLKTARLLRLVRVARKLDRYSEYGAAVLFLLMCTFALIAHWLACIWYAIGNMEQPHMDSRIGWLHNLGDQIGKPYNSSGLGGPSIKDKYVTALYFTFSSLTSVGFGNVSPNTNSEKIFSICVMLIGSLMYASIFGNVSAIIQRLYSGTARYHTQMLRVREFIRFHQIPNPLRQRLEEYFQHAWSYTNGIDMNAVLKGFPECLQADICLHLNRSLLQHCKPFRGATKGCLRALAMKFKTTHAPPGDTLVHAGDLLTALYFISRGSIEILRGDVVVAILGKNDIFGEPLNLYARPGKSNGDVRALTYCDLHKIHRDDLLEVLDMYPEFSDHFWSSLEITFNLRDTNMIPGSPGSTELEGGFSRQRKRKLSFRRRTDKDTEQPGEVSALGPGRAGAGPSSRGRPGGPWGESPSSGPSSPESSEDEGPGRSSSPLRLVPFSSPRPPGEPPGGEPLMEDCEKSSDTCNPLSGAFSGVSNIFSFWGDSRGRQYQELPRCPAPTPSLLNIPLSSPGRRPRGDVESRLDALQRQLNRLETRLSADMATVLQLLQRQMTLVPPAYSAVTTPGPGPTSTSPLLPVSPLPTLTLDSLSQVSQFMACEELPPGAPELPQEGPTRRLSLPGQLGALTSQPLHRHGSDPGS
row,SMILES,"hERG current change (%, negative = inhibition) at 10uM [%]"
1,CCN(CC)C(=O)/C(=C\c1cccc([N+](=O)[O-])c1)NC(=O)c1ccco1,-24
2,CN(CC#CCC(c1ccccc1)c1ccccc1)C(C)(C)C.Cl,-83.3
3,CCN(CC)c1ccc(NC(=O)c2ccc(Br)o2)cc1,-24.3
4,COc1ccc(C(=O)n2nc(-c3ccco3)nc2N)cc1,-2.65
5,Cc1ccc(NC(=O)CSc2nc3ccccc3c(=O)n2CCCN2CCCCC2)cc1Cl,-73.7
6,CCC1=Nc2cc(C(=O)NCCN3CCCC3)ccc2Sc2ccccc21,-52.1
7,CCOC(=O)C(CCCOc1ccccc1)C(=O)OCC,-14.3
8,CCOc1cc(Br)ccc1S(=O)(=O)N1CCC(C(N)=O)CC1,-5.26
9,CCOCCCNC(=O)/C(C#N)=C/c1ccccc1F,23.5
10,CC(C)[C@@H](COc1ccccc1)N1CCN(Cc2ccccc2)CCC1=O,-29.6
11,CCOC(=O)c1cnc2c(CC)cccc2c1NCCCN1CCOCC1,-35.6
12,Cc1ccccc1NC(=O)CSc1nc(N)c(C#N)c(-c2cccs2)c1C#N,6
13,CCOC(=O)c1ccc(NC(=O)c2nc[nH]c2C(=O)NCC(=O)OC(C)(C)C)cc1,19.5
14,O=C(N/N=C/c1cn(-c2ccccc2)nc1-c1cccnc1)c1cccnc1,-50.3
15,COc1ccccc1CN(C(=O)c1ccco1)C(C(=O)NC1CCCC1)c1ccncc1 (stereo not shown),-8.04
16,CC(C)OCCCN(C)C1CCN(S(=O)(=O)c2ccc(-c3ccc(=O)[nH]n3)s2)CC1,-35.8
17,O=C(CCN1CCN(c2ccccc2)CC1)N/N=C/c1ccccc1O,-16
18,CC(=O)Nc1cccc(C(=O)OC(C)C(=O)NC(=O)NC2CCCCC2)c1 (stereo not shown),3.89
19,Cc1ccccc1CN1CCN(C(=O)c2ccco2)CC1.O=C(O)C(=O)O,7.41
20,CC(C)c1ccc(CN2CCC(Oc3ccc(C(=O)N4CCCC4)cc3)CC2)cc1,-71.6
21,O=c1[nH]c(O)c(N=Nc2ccc(S(=O)(=O)N3CCOCC3)cc2)c(=O)[nH]1,-4.59

row,SMILES,"hERG current change (%, negative = inhibition) at 10uM [%]"
1,O=C(NCC1CCCO1)c1cccs1 (stereo not shown),4.89
2,CN(CC(=O)Nc1ccccc1Cl)CC(=O)Nc1sc2c(c1C(N)=O)CCC2,-66.2
3,COc1ccccc1N1CCN(CC(O)COc2c(OC)cccc2OC)CC1.Cl (stereo not shown),-48.4
4,Cc1ccccc1OCc1nnc2n1CC(C)S2 (stereo not shown),7.43
5,COCCn1nnnc1C(C(C)C)N(Cc1cccnc1)Cc1cc2cc(OC)ccc2[nH]c1=O (stereo not shown),-29.3
6,Cc1ccc(Cl)c(OCCN2CCCC(C)C2)c1.O=C(O)C(=O)O (stereo not shown),-41.8
7,Cc1n[nH]c(C)c1S(=O)(=O)N1CCC(C(=O)N2CCn3c2nc2ccccc23)CC1,-3.79
8,COc1ccc(-c2[nH]c(-c3ccc(F)cc3)nc2SCC(=O)NCc2ccco2)cc1OC,18.8
9,OC(CNCc1ccc2c(c1)OCO2)COc1ccc(F)cc1 (stereo not shown),-55.7
10,COC(=O)C1=C(c2ccc(OC)c(OC)c2)C[C@@H]2CC[C@H]1N2C(=O)N1CCC(C)CC1,5.39
11,CCOc1ccc(/C=N/NC(=O)c2[nH]c3ccc(C)cc3c2C)cc1,12.4
12,CCN(CC(=O)Nc1cc(C)nn1-c1nc(C)cc(C)n1)Cc1ccccc1,-42.8
13,O=C1CCC(=O)N1CCC(c1ccc(F)cc1)c1ccco1 (stereo not shown),4.27
14,COc1ccccc1C(=O)Nc1ccnn1C1CCN(Cc2ccc3nonc3c2)CC1,-72.1
15,Cn1c(N)c(C(=O)CCl)c(=O)n(Cc2ccccc2)c1=O,2.2
16,O=C(Nc1ccc(Oc2cccnc2)nc1)c1ccc(C(F)(F)F)cc1,-30
17,Br.CCn1c(=N)n(CC(=O)c2cccc([N+](=O)[O-])c2)c2ccccc21,12.1
18,CCOC(=O)C1CCCN(Cc2ccc3c(c2)OCO3)C1 (stereo not shown),-9.12
19,Cc1cccc(OCC(O)CN2CCN(C3CCCCC3)CC2)c1.Cl (stereo not shown),-50.3
20,CC(=O)Nc1ccc(S(=O)(=O)N2CCN(S(=O)(=O)c3ccccc3)CC2)cc1,11.7
21,CN(C)CCN(C(=O)c1cc(Cl)sc1Cl)c1nc2ccc(F)cc2s1.Cl,-67.3

row,SMILES,"hERG current change (%, negative = inhibition) at 10uM [%]"
1,COCCCNCCOc1ccc(C(C)(C)c2ccccc2)cc1.O=C(O)C(=O)O,-54.5
2,COc1ccc(-c2csc(NC(=O)CN3C(=O)CCC3=O)n2)cc1OC,11.4
3,CC(C)C(=O)N1CCN(c2ccccc2NC(=O)c2ccc(C#N)cc2F)CC1,-72.2
4,Cc1c(C(=O)NC2=NCCS2)oc2ccccc12,-25.4
5,COC(=O)c1cc(NC(=S)NCc2ccc(Cl)cc2)cc(C(=O)OC)c1,-20.6
6,CCOC(=O)c1cnc2c(Cl)cc(Cl)cc2c1NCCCN1CCOCC1,-4.47
7,O=c1ccc(-c2ccc(S(=O)(=O)Nc3cccc(Br)c3)o2)n[nH]1,14.8
8,COC(=O)c1c(-c2c(Cl)cccc2Cl)noc1C(=O)NNC(=O)N(C)C,4.36
9,CC1=C(C(=O)Nc2ccccc2)C(c2ccc(O)cc2)N2C(=O)CSC2=N1 (stereo not shown),3.47
10,COC(=O)c1ccccc1OCCN1CCCCCC1.O=C(O)C(=O)O,-46.2
11,Cc1ccc(NC(=O)CN(C)C(=O)c2ccc(Sc3nncn3C)c([N+](=O)[O-])c2)cc1,-40.3
12,COc1ccccc1NC(=O)CSc1nnc(-c2ccoc2C)n1C,-1.59
13,CSc1ccccc1OCc1cc(C(=O)N2CCC[C@H]2C(N)=O)no1,5.26
14,Cn1c(=O)[nH]c(=O)c2c1nc(N1CCN(Cc3ccccc3)CC1)n2CCCc1ccccc1,-31.9
15,COc1ccccc1C(=O)C1CCCN(C(=O)Nc2ccccc2F)C1 (stereo not shown),37.3
16,CCN1CCN(c2cc(C)c3cc(NC(=O)Cc4ccc(OC)c(OC)c4)ccc3n2)CC1,-10.5
17,Cc1ccc(C2=NN(C(=O)CCC(=O)O)C(c3ccc4c(c3)OCO4)C2)cc1 (stereo not shown),-2.17
18,O=C(CN(Cc1ccc(F)cc1)C(=O)c1csnn1)NCc1ccccc1,-31.6
19,CS(=O)(=O)N1CCN(c2nc(-c3ccc(F)cc3)cs2)CC1,-77.2
